Results with a measured potency or affinity are listed apart. Active and inactive are the calls of the source. The rule behind the calls is not given here.
Experiment: cytotoxicity in OVCAR8 ovarian cancer cells, dose response, PAX8 project, cell-based, plate reader, dry powder samples (AID 743197)
Details: series mostly up to 35 µM

Row | Compound | outcome
1 | C[C@@H]1CCCCO[C@@H](CN(C)S(=O)(=O)c2ccc(Cl)cc2)[C@H](C)CN([C@@H](C)CO)C(=O)c2cc(NS(=O)(=O)c3ccc(Cl)cc3)ccc2O1 | inactive
2 | C[C@H](CO)N1C[C@H](C)[C@@H](CN(C)Cc2ccc(Oc3ccccc3)cc2)OCc2ccccc2-c2c(n(C)c3ccccc23)C1=O | inactive
3 | C[C@@H]1CN([C@@H](C)CO)C(=O)c2cc(NC(=O)Nc3ccc4c(c3)OCO4)ccc2O[C@@H]1CN(C)C(=O)Nc1ccc(C(F)(F)F)cc1 | inactive
4 | C[C@@H]1CN([C@@H](C)CO)C(=O)c2cc(NS(=O)(=O)c3ccccc3)ccc2O[C@@H](C)CCCCO[C@@H]1CN(C)Cc1ccc(C(F)(F)F)cc1 | inactive
5 | C[C@@H]1CN([C@@H](C)CO)C(=O)Cc2cc(NC(=O)Nc3ccc(C(F)(F)F)cc3)ccc2O[C@H]1CN(C)S(=O)(=O)c1ccc(F)cc1 | inactive
6 | C[C@@H]1CCCCO[C@H](CN(C)Cc2ccc(C(F)(F)F)cc2)[C@H](C)CN([C@H](C)CO)C(=O)c2cc(NC(=O)Nc3ccc(F)cc3)ccc2O1 | inactive
7 | CN1c2ccc(C#Cc3cccnc3)cc2[C@@H]2[C@@H](CCN2C(=O)Cc2cccnc2)[C@@H]1CO | inactive
8 | COc1ccc(NC(=O)Nc2ccc3c(c2)C(=O)N([C@@H](C)CO)C[C@@H](C)[C@@H](CN(C)Cc2ccc(C(F)(F)F)cc2)OCCCC[C@@H](C)O3)cc1 | inactive
9 | O=C(Nc1ccc(C(F)(F)F)cc1)N1C[C@@H]2N[C@H](C1)C2c1ccc(-c2ccccc2)cc1 (stereo partly specified) | inactive
10 | C[C@H]1CN([C@@H](C)CO)C(=O)CCCn2nncc2CO[C@@H]1CN(C)C(=O)Nc1ccc(-c2cccs2)cc1 | inactive
11 | CCCN(C)C[C@H]1OCCCC[C@@H](C)Oc2ccc(NC(=O)c3ccccc3)cc2C(=O)N([C@H](C)CO)C[C@H]1C | inactive
12 | CC(C)CC#Cc1ccc2c(c1)O[C@@H](CN(C)Cc1ccncc1)[C@H](C)CN([C@@H](C)CO)S2(=O)=O | inactive
13 | C[C@@H]1CN([C@H](C)CO)C(=O)c2cc(NC(=O)Nc3ccc(F)cc3)ccc2O[C@@H](C)CCCCO[C@H]1CN(C)C(=O)Nc1ccc(F)cc1 | inactive
14 | Cc1ccc(S(=O)(=O)N(C)C[C@H]2OCCCC[C@@H](C)Oc3ccc(NS(=O)(=O)c4ccc(F)cc4)cc3C(=O)N([C@@H](C)CO)C[C@H]2C)cc1 | inactive
15 | C[C@H]1CCCCO[C@@H](CN(C)C)[C@@H](C)CN([C@@H](C)CO)C(=O)c2cc(NC(=O)Nc3ccc(C(F)(F)F)cc3)ccc2O1 | inactive
16 | Cc1ccc(S(=O)(=O)Nc2ccc3c(c2)C(=O)N([C@@H](C)CO)C[C@@H](C)[C@@H](CN(C)Cc2ccc(C(F)(F)F)cc2)OCCCC[C@@H](C)O3)cc1 | inactive
17 | COc1ccccc1-c1ccc2c(c1)[C@H]1[C@H](CCN1S(=O)(=O)c1ccccc1F)[C@H](CO)N2 | inactive
18 | COc1ccccc1-c1ccc2c(c1)O[C@H](CN(C)Cc1ccc3c(c1)OCO3)[C@H](C)CN([C@@H](C)CO)S2(=O)=O | inactive
19 | COc1ccc(S(=O)(=O)N2CCCCN3[C@H](C2)[C@H](c2ccc(C#CC(C)C)cc2)[C@@H]3CO)cc1 | inactive
20 | C[C@@H]1CCCCO[C@H](CN(C)CC2CCCCC2)[C@H](C)CN([C@H](C)CO)C(=O)c2cc(NS(=O)(=O)c3ccc(Cl)cc3)ccc2O1 | inactive
21 | COc1ccc(S(=O)(=O)N(C)C[C@H]2Oc3ccc(NC(=O)Nc4ccc(C(F)(F)F)cc4)cc3CC(=O)N([C@H](C)CO)C[C@@H]2C)cc1 | inactive
22 | COc1ccc(S(=O)(=O)N2CCCCN3[C@H](C2)[C@@H](c2ccc(C#CC(C)C)cc2)[C@@H]3CO)cc1 | inactive
23 | COc1ccc(NC(=O)Nc2ccc3c(c2)CC(=O)N([C@@H](C)CO)C[C@@H](C)[C@@H](CN(C)Cc2ccc(Oc4ccccc4)cc2)O3)cc1 | inactive
24 | C[C@@H]1CCCCO[C@H](CN(C)Cc2ccc(Cl)c(Cl)c2)[C@@H](C)CN([C@@H](C)CO)C(=O)c2cc(NS(=O)(=O)c3ccc(Cl)cc3)ccc2O1 | inactive
25 | C[C@H](CO)N1C[C@H](C)[C@@H](CN(C)C(=O)Nc2ccc(F)cc2)OCc2ccccc2-c2c(n(C)c3ccccc23)C1=O | inactive
26 | C[C@H](CO)N1C[C@H](C)[C@H](CN(C)C(=O)NC2CCCCC2)Oc2cc(C#Cc3ccc(F)cc3)ccc2S1(=O)=O | inactive

Source: PubChem BioAssay
